Screens: PubChem, Broad Institute
This is one part of a sample in which hits are shown more often than they occur.
miR-122 inh = miR-122 suppressors via Renilla sensor increase, primary screen, cell-based, Huh7 psiCHECK-miR122, Renilla luciferase, single point. 48 h. activation, % at 12.5 µM. 0.14% of 340,000 active;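 active = mean activation of 30% or more, with every replicate also reaching 30%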;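 also: 0% = median of neutral control wells and 100% = median of positive control wells; higher luciferase signal means stronger suppression of miR-122 activity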
* marks the source's active call; other numbers are inactive results.

SMILES	miR-122 inh
C[C@@H]1CN([C@H](C)CO)S(=O)(=O)c2ccc(C#C[C@@H](C)O)cc2O[C@@H]1CN(C)C(=O)c1ccncc1	8
C[C@@H]1CN([C@H](C)CO)C(=O)Cc2cc(NC(=O)Nc3ccc(C(F)(F)F)cc3)ccc2O[C@@H]1CN(C)C(=O)Nc1cccc2ccccc12	-112
CC(=O)N(C)C[C@H]1Oc2cc(C#CC3(O)CCCC3)ccc2S(=O)(=O)N([C@@H](C)CO)C[C@H]1C	-12
COc1ccc(-c2c(C)nn3c(N)c(-c4ccccc4)cnc23)cc1OC	45*
CCCCc1cc(=O)oc2cc(C)cc(OC(C)C(=O)O)c12 (stereo unspecified)	32*
C[C@H]1CN([C@@H](C)CO)C(=O)c2cc(C#CC3(O)CCCC3)cnc2O[C@H]1CN(C)C(=O)C1CCCCC1	-1
O=C(COc1ccc(/C=N/NS(=O)(=O)c2ccccc2)cc1)Nc1ccc(F)cc1	36*
C[C@H](CO)N1C[C@H](C)[C@@H](CN(C)C(=O)c2ccncc2)Oc2cc(C#Cc3ccncc3)ccc2S1(=O)=O	13
Cc1ccc(S(=O)(=O)N(C)C[C@H]2Oc3ncc(C#CCC(C)C)cc3C(=O)N([C@H](C)CO)C[C@@H]2C)cc1	-54
CCC1=Nc2cc(C(=O)NCc3ccco3)ccc2Sc2ccc(C)cc21	-119
CCCN1C[C@@H](C)[C@@H](OC)CN(C)C(=O)c2ccc(NC(=O)COC)cc2OC[C@H]1C	3
C[C@H]1CN([C@@H](C)CO)C(=O)c2cc(Br)cnc2O[C@H]1CN(C)CC1CCOCC1	12
C[C@@H]1CN([C@H](C)CO)C(=O)c2cc(-c3cccnc3)cnc2O[C@H]1CN(C)Cc1ccc(Oc2ccccc2)cc1	0
O=C(COC(=O)c1ccccc1C(=O)c1ccc(Cl)c([N+](=O)[O-])c1)NC1CCCCCC1	63*
C[C@H]1CN([C@@H](C)CO)S(=O)(=O)c2ccc(C#Cc3ccncc3)cc2O[C@H]1CN(C)C(=O)c1ccncc1	7
Cc1cccc(C(=O)Nc2cccc(S(=O)(=O)NCc3ccco3)c2)c1	-95
COCC(=O)N(C)C[C@H]1Oc2cc(-c3cncnc3)ccc2S(=O)(=O)N([C@H](C)CO)C[C@H]1C	0
CC(C)CC#Cc1cnc2c(c1)C(=O)N([C@H](C)CO)C[C@@H](C)[C@H](CN(C)C(=O)Cc1ccccc1)O2	6
C[C@H](CO)N1C[C@H](C)[C@H](CN(C)C(=O)Nc2ccc(F)cc2)Oc2cc(C#CC3(O)CCCC3)ccc2S1(=O)=O	-1
COc1ccc(C#Cc2cnc3c(c2)C(=O)N([C@H](C)CO)C[C@H](C)[C@@H](CN(C)CC2CCCC2)O3)cc1	1
O=C1/C(=C/c2ccncc2)CCC/C1=C\c1ccncc1	78*
CCC(=O)N(C)C[C@H]1Oc2cc(C#C[C@H](C)O)ccc2S(=O)(=O)N([C@@H](C)CO)C[C@@H]1C	0
CCC(=O)N(C)C[C@H]1Oc2ncc(C#C[C@H](C)O)cc2C(=O)N([C@H](C)CO)C[C@@H]1C	0
CCC(=O)Nc1ccc2c(c1)OC[C@H](C)N(CCC(F)(F)F)C[C@@H](C)[C@H](OC)CN(C)C2=O	1
CC(C)C#Cc1ccc2c(c1)O[C@H](CN(C)C(=O)c1ccncc1)[C@@H](C)CN([C@@H](C)CO)S2(=O)=O	41*
SMILES	miR-122 inh
Clc1ccc(CSc2nnc(-c3ccncc3)o2)c(Cl)c1	33*
CCCC#Cc1ccc2c(c1)O[C@H](CN(C)C(=O)NCCC)[C@@H](C)CN([C@@H](C)CO)S2(=O)=O	-16
CCCC#Cc1ccc2c(c1)O[C@H](CN(C)C(=O)c1ccncc1)[C@H](C)CN([C@@H](C)CO)S2(=O)=O	31*
C[C@@H]1CN([C@H](C)CO)S(=O)(=O)c2ccc(C#C[C@@H](C)O)cc2O[C@H]1CN(C)CC1CCOCC1	-36
CCC(=O)N(C)C[C@H]1Oc2cc(C#Cc3cccnc3)ccc2S(=O)(=O)N([C@@H](C)CO)C[C@H]1C	-16
C[C@H](CO)N1C[C@H](C)[C@@H](CN(C)C(=O)Cc2ccccn2)Oc2ncc(/C=C/c3ccccc3)cc2C1=O	5
COc1ccc(S(=O)(=O)N(C)C[C@@H]2Oc3cc(-c4cccc(F)c4)ccc3S(=O)(=O)N([C@@H](C)CO)C[C@H]2C)cc1	40*
C[C@@H]1CN([C@@H](C)CO)S(=O)(=O)c2ccc(/C=C/c3ccccc3)cc2O[C@@H]1CN(C)Cc1cccnc1	-5
COCC#Cc1ccc2c(c1)O[C@H](CN(C)C(C)=O)[C@H](C)CN([C@@H](C)CO)S2(=O)=O	1
Cc1cc(C(=O)Nc2ccc3c(c2)C(=O)N(C)[C@H]2CC[C@H](CC(=O)N[C@@H](C)c4ccccc4)O[C@H]2CO3)no1	50*
CCS(=O)(=O)Nc1ccc2c(c1)C(=O)N(C)C[C@H](OC)[C@H](C)CN[C@@H](C)CO2	-1
CN[C@H]1C[C@H]2c3[nH]c4ccc(-c5ccc(OC)cc5)cc4c3CCN2C(=O)[C@H]1[C@H](C)O	32*
CC(=O)Nc1ccc(NS(=O)(=O)c2ccc3ccccc3c2)cc1	-105
CO[C@H]1CN(C)C(=O)c2ccc(NC(=O)Nc3cccc(F)c3)cc2OC[C@@H](C)N(C)C[C@@H]1C	-2
COc1ccc(NS(=O)(=O)c2cc(C)ccc2C)cc1	-539
CCC(=O)Nc1ccc2c(c1)OC[C@@H](C)NC[C@@H](C)[C@H](OC)CN(C)C2=O	4
C[C@@H]1CN([C@H](C)CO)C(=O)c2cc(/C=C/c3ccccc3)cnc2O[C@H]1CN(C)C(=O)C1CCOCC1	-1
COc1ccc(C(=O)Nc2ccc3c(c2)OC[C@H](C)N(C)C[C@H](C)[C@H](OC)CN(C)C3=O)cc1	-2
C[C@@H]1CN([C@H](C)CO)S(=O)(=O)c2ccc(-c3ccc(C(=O)N(C)C)cc3)cc2O[C@H]1CN(C)C(=O)C1CCOCC1	-15
CCC(=O)N(C)C[C@H]1Oc2ncc(C#C[C@H](C)O)cc2C(=O)N([C@@H](C)CO)C[C@@H]1C	-1
CNC[C@@H]1Oc2cc(C#Cc3cccc(OC)c3)ccc2S(=O)(=O)N([C@@H](C)CO)C[C@@H]1C	49*
CCOc1ccc(-c2nnc(SCC(=O)Nc3ccc4c(c3)c3ccccc3n4CC)n2N)cc1	54*
CO[C@H]1CN(C)C(=O)c2cc(NC(=O)c3nc4ccccc4s3)ccc2OC[C@@H](C)N(Cc2ccncc2)C[C@H]1C	-2
C[C@H](CO)N1C[C@H](C)[C@H](CN(C)C(=O)C2CCOCC2)Oc2ncc(/C=C/c3ccccc3)cc2C1=O	3
C[C@@H]1CN([C@H](C)CO)S(=O)(=O)c2ccc(-c3cccc(C#N)c3)cc2O[C@H]1CN(C)Cc1ccccn1	-5
COCC(=O)N(C)C[C@H]1Oc2cc(-c3ccccc3)ccc2S(=O)(=O)N([C@H](C)CO)C[C@H]1C	8
CO[C@@H]1CN(C)C(=O)c2cc(NC(=O)NC(C)C)ccc2OC[C@H](C)N(C(=O)NC(C)C)C[C@H]1C	1
